# Bioassay records (PubChem)
# IMPase Li cell: IMPase inhibition in cells with lithium potentiation | CHO-M1 cells, IP1 TR-FRET (IP-One), carbachol + lithium | Potency, µM (doses to about 59.4 µM), for the others: at the highest dose activity, negative = IMPase inhibition, usual class: inhibitors | actives 0.35% (n = 210,000) | AID 1457;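 note: IP1 builds up when IMPase is blocked and the TR-FRET signal falls; potency is the fitted concentration of half-maximal effect; plate controls were basal vehicle for no effect and high inhibitor control for full effect; nearly all actives have a fitted effect of over 50% in size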
#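 CHO cells stably expressing M1 receptor (2000/well, cultured 16–30 h) treated 30 min at 37C with compound plus low lithium. Cytosolic IP1 by TR-FRET (665/620 ratio and 620 channel) after 10 min lysis; AC50 by Hill fit.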
# IMPase inh: cell-permeable inhibitors of inositol monophosphatase (IMPase) | 120,000 tested, under 10 active | inhibition (IP1 accumulation), % at 46.1 µM | P97697 | CHO-M1 cells, IP1 accumulation, HTRF TR-FRET ratio; active = well fitted curve in the direction sought with a large enough effect in the signal ratio, not every such curve was filed as active; inconclusive = small, poorly fitted or top-dose-only effect, or a change in a side signal; inactive = no such curve, though single readings can be large or run the other way; the % refers to the signal ratio;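 note: cells stimulated with carbachol in lithium chloride buffer; plate controls were DMSO basal wells for no effect and reference inhibitor wells for full effect; higher means more IMPase inhibition seen as more IP1 and lower FRET ratio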
# Target sequence (P97697 whole entry, looked up): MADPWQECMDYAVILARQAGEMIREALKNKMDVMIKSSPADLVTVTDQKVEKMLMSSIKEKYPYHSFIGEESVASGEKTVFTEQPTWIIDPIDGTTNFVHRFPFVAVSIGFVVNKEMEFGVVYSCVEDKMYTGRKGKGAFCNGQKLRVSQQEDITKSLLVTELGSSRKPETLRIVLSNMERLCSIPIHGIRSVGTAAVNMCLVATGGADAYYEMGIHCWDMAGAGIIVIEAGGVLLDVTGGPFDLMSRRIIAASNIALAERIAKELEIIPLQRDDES
#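 Measured: the HTRF emission ratio (665/620 nm) plus the 620 nm donor channel, each fitted to the Hill equation to give AC50. Cells were CHO-M1 given compounds up to 46 uM and a 30 min carbachol stimulation at 37C.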
# 12-hLO inh: blocks human 12-lipoxygenase activity; P18054; purified 12-hLO, xylenol orange hydroperoxide absorbance; AID 1452; Potency, µM (highest dose often 57.1 µM), for the others: at the highest dose activity change, negative = inhibition, actives largely listed as inhibitors; actives 0.12% (n = 150,000); note: potency is the fitted concentration of half-maximal effect; nearly all actives have a fitted effect of over 55% in size
#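 Hydroperoxide formation by human 12-lipoxygenase from 40 uM arachidonic acid was followed colorimetrically via ferric-xylenol orange complex, using the 573/405 nm absorbance ratio. Enzyme concentration was 150 nM, with 30 min reaction at room temperature.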
# NPSR antag: antagonists of human neuropeptide S receptor cAMP signaling. Q6W5P4. CHO-NPSR cells, cAMP TR-FRET, antagonist mode. Potency, µM (series often up to 38.3 µM), inactives show at the top dose activity change, negative = inhibition, usual class: inhibitors. actives 1% (n = 220,000); note: potency is the fitted concentration of half-maximal effect; nearly all actives have a fitted effect of over 50% in size
# ALDH1A1 inh: inhibitors of human aldehyde dehydrogenase 1A1 | Purified ALDH1A1, NADH fluorescence, propionaldehyde substrate | Potency, µM (titrated, usually from 75.3 µM), inactives show at the highest dose activity, negative = inhibition, hits mostly inhibitors | actives 7.3% (n = 220,000) | AID 1030; active = well fitted inhibition curve with a large enough effect, not every such curve was filed as active; inconclusive = small, poorly fitted or top-dose-only effect, or another doubt; inactive = no such curve, though single readings can be large or run the other way;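 note: potency is the fitted concentration of half-maximal effect; plate controls were no enzyme wells and a reference inhibitor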
# Target sequence (P00352 whole entry, looked up): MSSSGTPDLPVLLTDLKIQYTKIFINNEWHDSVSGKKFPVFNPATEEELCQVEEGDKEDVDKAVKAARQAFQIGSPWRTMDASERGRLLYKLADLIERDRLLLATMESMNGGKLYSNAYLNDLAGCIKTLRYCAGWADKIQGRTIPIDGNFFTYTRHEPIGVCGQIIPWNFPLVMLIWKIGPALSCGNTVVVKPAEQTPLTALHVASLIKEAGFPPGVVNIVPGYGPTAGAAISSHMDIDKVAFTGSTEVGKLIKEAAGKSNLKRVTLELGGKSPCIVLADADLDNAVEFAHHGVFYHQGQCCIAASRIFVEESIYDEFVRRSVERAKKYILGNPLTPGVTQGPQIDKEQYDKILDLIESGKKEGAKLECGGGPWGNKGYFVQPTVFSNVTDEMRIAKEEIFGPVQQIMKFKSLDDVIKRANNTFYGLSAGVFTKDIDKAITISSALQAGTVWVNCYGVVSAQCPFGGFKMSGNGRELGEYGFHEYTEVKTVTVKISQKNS
# HPGD inh: inhibitors of human 15-hydroxyprostaglandin dehydrogenase (HPGD). actives 4.3% (n = 150,000). Potency, µM, for the others: at the highest dose activity change, negative = inhibition, usual class: inhibitors. purified HPGD, NADH fluorescence kinetic, PGE2 substrate. P15428; active = well fitted inhibition curve with a large enough effect, not every such curve was filed as active; inconclusive = small, poorly fitted or top-dose-only effect, or another doubt; inactive = no such curve, though single readings can be large or run the other way; note: potency is the fitted concentration of half-maximal effect
#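 NADH formation kinetics: reaction with 30 uM PGE2 and 1 mM NAD+ (final), 20 nM enzyme, Tris-HCl pH 8 with Tween 20, after 15 min compound preincubation at room temperature. Fluorescence change, last versus first of five reads.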
# Active calls of the source: *; ? = inconclusive; · = no result given; ! = not confirmed by another sample; [ ] = dose if it differs, or a comment. Hits are enriched below; roughly 8.9% of the tested compounds scored in any of these assays. Unless noted, calls come from the whole dose curve; as a rule, active = well fitted curve in the direction sought with a large enough effect; inconclusive = small, poorly fitted or top-dose-only effect, or another doubt; inactive = no such curve, though single readings can be large; an effect the other way counts as inactive or inconclusive. Unless noted, % is set by controls: 0 for no effect and ±100 for the full control effect.
SMILES,IMPase Li cell,IMPase inh,12-hLO inh,NPSR antag,ALDH1A1 inh,HPGD inh
COc1cc(CNC(=O)CCCC/C=C/C(C)C)ccc1O,19.4%,5.3,0.7%[0.00818 µM],·,2µM*!,-24.2%
NC(=O)CI,3.6%,-0.4,-4.7%,-10.3%[46.1 µM],28.2µM*,?
NNC(N)=S,2.9%,·,3.4%,·,?,-4.4%
CC(=O)C(Sc1ncnc2c1nnn2-c1ccc(F)cc1)C(=O)N(C)C (stereo unspecified),-9.8%[38.3 µM],4.0,-8.9%,-11.0%[46.1 µM],2.51µM*,11.2µM*
Cc1ccnc(-n2c(C)cc(C=C3C(=O)N(C)C(=S)N(C)C3=O)c2C)c1,-2.6%[38.3 µM],4.8,-14.2%,-27.5%[46.1 µM],?,31.6µM*
CCC(=O)OC1(Cc2ccc(CC)cc2)CC(C)N(C)CC1C (stereo unspecified),·,·,·,-10.6%,·,·
NC(Cc1cc(O)c(O)cc1O)C(=O)O (stereo unspecified),-15.7%,·,·,?,11.2µM*,4.47µM*
O=c1[nH]c(=S)[nH]c(O)c1N=Nc1ccc(S(=O)(=O)N2CCc3ccccc32)cc1,0.8%,·,·,-20.9%,6.31µM*,·
Cc1cccc(OCCn2cccc2/C=C2/C(=O)NC(=O)N(Cc3ccco3)C2=O)c1,·,·,·,12.5%,·,·
CCOP(=S)(OCC)Oc1cc(C)oc(=O)c1,·,·,·,-21.1%,7.94µM*,·
COc1ccc(C2CN(C)CC2C(=O)c2ccc(F)cc2)cc1Cl (stereo unspecified),18.3%,·,·,-4.2%,1.0%,·
CC(C)=CCCC1(C)C=Cc2c(O)c3c(c(CC=C(C)C)c2O1)OC12C(=CC4CC1C(C)(C)OC2(C/C=C(/C)C(=O)O)C4O)C3=O (stereo unspecified),20.0%,·,?,·,-10.8%,?
O=C1Nc2ccccc2Sc2ccccc21,3.2%,·,·,24.4%,-3.8%,·
CCCCCCCCC(=O)NCc1ccc(O)c(OC)c1,23.8%,3.4,-0.2%,-27.3%[46.1 µM],-3.4%,-5.4%
Cc1c(C(=O)N2CCC3(CC2)OCCO3)oc2ccc(S(=O)(=O)N3CCOCC3)cc12,1.8%,4.7,1.7%,-1.1%[46.1 µM],?,-9.1%
c1ccc([Se]c2c(-c3ccccc3)[se]c3ccccc23)cc1,5.62µM*,·,0.3%[0.00818 µM],·,9.1%,-4.1%
CCNC(C)(C)[C@@H](SS)c1ccc(Br)cc1,13.9%,·,-3.1%[11.4 µM],·,?,3.16µM*
CN1C(=O)C(=Cc2ccccc2OCc2ccccc2Cl)C(=O)N(C)C1=O,-2.0%,5.6,-8.3%,-15.4%,2.82µM*,15.8µM*
Cc1cccnc1NC1=NCC(C)S1 (stereo unspecified),-2.5%,0.5,-0.8%,-2.9%[46.1 µM],7.1%,-17.2%
O=c1[nH]c(=O)n(-c2cccc(Cl)c2)c(O)c1C=NCCCN1CCOCC1,4.6%[38.3 µM],5.2,0.3%,9.8%[46.1 µM],?,-20.9%
O=P(c1ccccc1)(c1ccccc1)N1CC2(CC2)CC(O)(c2ccccc2)C1 (stereo unspecified),4.1%,·,-2.7%,·,-9.4%,-10.6%
Cc1[nH]n(-c2ccccc2)c(=O)c1C(c1cccc([N+](=O)[O-])c1O)c1c(C)[nH]n(-c2ccccc2)c1=O,16.4%,·,-23.4%,1.1%,15.8µM*,28.2µM*
O=[N+]([O-])c1ccc2nc(N3CCNCC3)ccc2c1,3.5%,6.4,5.6%,?,25.1µM*,-15.6%
CCOP(=S)(OCC)Oc1cc(C)oc(=O)c1Cl,·,·,·,-14.2%,1µM*,·
Oc1ccc(/C=N/NP(=S)(c2ccccc2)c2ccccc2)c(O)c1O,31.9%[38.3 µM],5.8,?,?,11.2µM*,22.4µM*
SMILES,IMPase Li cell,IMPase inh,12-hLO inh,NPSR antag,ALDH1A1 inh,HPGD inh
O=C1NC(=S)NC(=O)C1C/C=C/c1ccccc1,21.6%[38.3 µM],-6.9,-8.7%,-6.9%[46.1 µM],28.2µM*,10µM*
CC[n+]1c(/C=C/N(C)c2ccccc2)sc2ccc(Cl)cc21,20.4%[38.3 µM],19.8,-11.2%,-4.2%[46.1 µM],15.8µM*,-23.3%
C[N+](C)(C)CC#CCOC(=O)Nc1cccc(Cl)c1,26.4%,2.8,1.0%,2.4%[46.1 µM],7.94µM*,-12.1%
CCN(CC)c1ccc(/C=C2/C(=O)NC(=O)N(Cc3ccco3)C2=O)cc1,19.1%,-1.9,-0.5%,?,0.562µM*,10µM*
CC1CCN(CC(=O)c2ccccc2Cl)CC1,8.7%,1.3,-1.3%,4.7%[46.1 µM],?,-6.5%
CC1(C)N=C(c2ccccc2)[C@@H]2C(c3ccc([N+](=O)[O-])cc3)N21 (stereo partly specified),3.0%,·,2.9%,5.1%,-8.6%,-4.3%
CC(C)(C)c1nc(N2CCN(C(=O)c3ccco3)CC2)c2nnn(Cc3ccccc3Cl)c2n1,27.9%[38.3 µM],19.8,-10.1%,10µM*,?,-15.7%
C=C(C)Cn1c(-c2cccs2)n[nH]c1=S,-7.3%,·,·,13.7%,?,·
Cn1ccnc1P(=S)(c1nccn1C)N1CCOCC1,-3.5%[38.3 µM],1.7,-2.2%,-3.7%[46.1 µM],28.2µM*,25.1µM*
CCC1(C)OC(c2ccccc2)=C/C(=C/C=C2C(=O)NC(=O)NC2=O)O1 (stereo unspecified),28.8%,·,·,-45.4%,-0.4%,·
CCn1nc(-c2cccs2)nc2c(=O)n(C)c(=O)nc1-2,36.7%[38.3 µM],?,-7.5%,2.51µM*,?,-30.3%
CN1C(=O)C(=Cc2ccc(N3CCOCC3)c([N+](=O)[O-])c2)C(=O)N(C)C1=O,-1.4%,·,·,-46.3%,?,·
O[C@@H]1CCCC[C@H]1N1CCC(c2ccccc2)CC1,-0.2%[38.3 µM],0.9,0.5%,-1.5%[46.1 µM],8.7%,-1.4%
COc1ccc(Cc2c(O)[nH]c(=O)[nH]c2=O)c(OC)c1,·,·,·,7.5%,·,·
Oc1cc2c(cc1O)[C@H]1c3ccccc3CN[C@@H]1CC2,·,5.5,-10.5%,7.0%,·,·
CN1C(=O)C(=Cc2ccccc2OCCOc2ccc([N+](=O)[O-])cc2)C(=O)N(C)C1=O,5.2%,·,·,-37.2%,3.55µM*,·
Cc1cc(=O)[nH]c(CCl)n1,-3.3%,·,·,13.6%,-11.7%,·
O=C1NC(=O)C(=Cc2ccc(Oc3ccc([N+](=O)[O-])cc3)cc2)C(=O)N1,3.0%,·,·,-5.1%,?,·
N[C@@H](Cn1ccc(=O)n(Cc2ccc(C(=O)O)cc2)c1=O)C(=O)O,10.9%,-0.5,-3.7%,·,-5.3%,-3.4%
CCNC(=O)[C@@H]1O[C@@H](n2cnc3c(N)ncnc32)[C@@H](O)[C@H]1O,·,-0.4,-3.1%,·,·,·
O=C(/C=C/c1ccc(Cl)cc1)N[C@@]12CCC(=O)[C@@H]3Oc4c(O)ccc5c4[C@@]31CCN(CC1CC1)C2C5,4.0%,·,·,·,7.4%,·
Cc1c(C(=O)NCCC2=CCCCC2)oc2ccc(S(=O)(=O)N3CCC4(CC3)OCCO4)cc12,22.6%,10.4,-8.0%,?,22.4µM*,-18.0%
CC(C)COC(=O)c1ccccc1C(=O)OCC(C)C,14.9%,·,-3.8%,3.4%,?,-8.7%
